B1: GBRAP_128_3366 (protein)
chain: LDEALLAEIRALVERMITSSVEETAALTREIVARIGTLSLAEQEAAVEIILAALPKLTKEKLEVVADTIRAAAPELDPETQRLLAEVEVEALNLAEELEE
B2: GBRAP_53_6391 (protein)
chain: GEERLEELIEELNRLIEELKTADPETAIKLAREAVELLLELAELGLPEEELVELVRRFAEAARPKPELEPVLVELAKRLAALGREEAAAEVAEALVEELE
B3: GBRAP_35_5625 (protein)
chain: NTNKEIAEATVAVMEDTLLAVDEVPAETFIDTAIKVAKAGIEVAKELKDDKENAKKILEAVKELLEAALKKAEETGAPEEKIKELKELLKEVEELEKKLK
B4: GBRAP_43_5791 (protein)
chain: MEEIVEGALDFARTALETPEITDETKARIVVDAVDFAADEGLLTEEELEELLRLLAESVSLEVAERALEEILKRLKELGAPQSLIDVVEKALEEVKKRRA
B5: GBRAP_160_3991 (protein)
chain: SEEIEKLKEEFKKLFDEMLELAEGESPEERLAVVRVMMGEVILLAEESGVVSDEAEEEIAKIMDELVATVEANPDMSMEELKALVEEALKKIFEVIDKYS
B6: GBRAP_52_5980 (protein)
chain: AEAEARALAEELLALMLAGDREGARALIREIVATKSEAFLELVFAALAELARTATPEERDAIVELALLLEDEALEGGFDEAVVDAGVARVAAAAVAAAAA
B7: GBRAP_14_3765 (protein)
chain: MEEVEKIIDETGKEIAALLAELVPEKAEEFKEAIDEVRKETIARIKETGDALAAAEEGERRLAERIAEITADLPEERRAEALAVVRVLFGQAILEIDEAL
B8: GBRAP_184_5033 (protein)
chain: KVLEKEIKAKNKEELEEKLKKLAEEVKGSKADLIVLLDIENPTKEKVKLAIEGLGAIKKAGYVSSVTIGFENELSEELTDVALETADKEGVKVVLPISDE

In all, about 4,500 sequences were measured (“median log2 fold change of GCK-ALFA target abundance (FLAG IP / Myc IP barcode read proportion)”: median about 0.078, lowest 2% from about -0.6 on). The sample as a whole holds a higher share of the lowest values than the screen did.

In the assay the target is GABARAP, O95166. The experiment in a line: median log2 fold change of GCK-ALFA target abundance (FLAG IP / Myc IP barcode read proportion) (log2 ratio); each designed protein is fused to an ALFA-tag nanobody in HEK293 cells to bring the named protein to FLAG-tagged glucokinase (GCK); Myc marks an untargeted standard; higher = target protein stabilised (more abundant). The note with it: target protein: 3xFLAG-MCP-GCK-ALFA reporter; HEK293 landing pad (RPLP). Summed up: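 An ALFA-nanobody-fused binder library was recombined into HEK293 landing-pad cells and induced with 2 μg mL^−1 doxycycline. Cells were transfected with a plasmid expressing a FLAG-tagged target and a Myc-tagged standard. After 48 h, lysates underwent anti-FLAG and anti-Myc immunoprecipitation, and circular RNA barcodes were reverse transcribed, amplified and sequenced. Target abundance is the per-binder median log2 ratio of FLAG to Myc barcode read proportions. Barcodes needed ≥10^−7 proportion in both replicates, binders ≥3 barcodes per replicate, and a 10^−6 pseudocount was added; the two replicates were pooled.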
Sequence of GABARAP, O95166 (O95166 whole entry, the tested form may be a part): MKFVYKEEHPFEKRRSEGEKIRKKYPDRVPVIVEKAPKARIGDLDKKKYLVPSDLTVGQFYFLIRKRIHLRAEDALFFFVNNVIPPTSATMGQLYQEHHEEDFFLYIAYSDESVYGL
For B1, the “median log2 fold change” value was found to be 0.309.
Next, B2: 0.2.
To B3 belongs -0.0947; to B4, -0.0499; to B5, -0.567.
As to B6, the “median log2 fold change” value was -0.762.
Consider B7, for which the “median log2 fold change” value turned out to be 0.0613.
To B8 belongs -0.000909.

Source of the values: the supplement of paper PMC12632987.
